We go through 25 compounds from PMC4552634, “A New Set of Chemical Starting Points with Plasmodium falciparum Transmission-Blocking Potential for Antimalarial Drug Discovery” (PLoS ONE, 2015).

The campaign covered roughly 13,000 compounds. About 3,200 (25%) showed an effect of 50% or more. The list shows a part of the results.

The subject of this test is P. falciparum stage V gametocytes. On the set-up: BacTiter-Glo ATP luminescence viability of purified stage V gametocytes in 384-well plates, per cent inhibition versus DMSO. The conditions noted are these: 48 h, 5 µM; inhibitor.
For the compound `CC(C)(C)c1ccc(NC(=O)c2ccc(CN3CCCN(Cc4cccc(Cl)c4)CC3)cc2)cc1` [TCMDC-136432], the % Inhibition (commonly the change of the read-out against control, counted positive when it falls) is reported as -29.42%. The same measure for `Cc1ccc2c(O)c([N+](=O)[O-])c(=O)[nH]c2c1` [TCMDC-131383]: 0.04547%; for `O=C(NC1CC1)c1ccc(N2CCC(c3ccccc3)CC2)nc1` [TCMDC-134590]: 17.19%; for `Oc1ccccc1CCNC1CCc2ccccc2C1` (stereo not drawn) [TCMDC-137890]: 12.83%. Turning to `NC(=O)Nc1ccc2cn[nH]c2c1` [TCMDC-131601], the “% Inhibition” value was 13.14%. The same measure for `COc1ccc(-c2nc(NC(=O)CS(=O)(=O)c3ccc(F)cc3)sc2C)cc1` [TCMDC-123523]: 53.6%. The same measure for `CCOc1cc(C)ccc1N1CCN(CCCCNC(=O)c2ccc(NC(=O)c3ccc(Cl)cc3)cc2)CC1` [TCMDC-138523]: 2.314%. The figure for `O=C(NC1CCC(CN2CCC(c3c[nH]c4ccccc34)CC2)CC1)c1cc(-c2cccc(Cl)c2)n(-c2ccc(Cl)cc2Cl)n1` (stereo not shown) [TCMDC-140353] is -7.21%.

Regarding `O=C(Nc1nc2cc(S(=O)(=O)NCCc3cccc(F)c3)ccc2n1CCCn1ccnc1)c1ccc(Cl)cc1` [TCMDC-141623], the “% Inhibition” value is given as -29.17%.

Turning to `COc1cc(C(F)(F)F)nc2c(CNCCCNc3cc(=O)c4ccccc4[nH]3)scc12` [TCMDC-141145], the “% Inhibition” value is on record as -12.37%. The figure for `N#CN1CC[C@H](CS(=O)(=O)c2cccc(Br)c2)C1` [TCMDC-133806] is 9.818%; for `CN(CCCN(C)c1cc(NC(=O)c2ccc(F)cc2)ccn1)Cc1cccc(O)c1` [TCMDC-134954] it is -6.57%. The same measure for `CC(C)C[C@H](NC(=O)c1cc2ccccc2s1)C(=O)N[C@H]1CCN(Cc2ccc(OCCN3CCNCC3)c3ccccc23)C1` [TCMDC-140289]: 107.5%; for `Cc1cc(O)c2c3c1C(=O)C=C1C3c3c(c(O)cc(O)c3C(=O)C1(C)C)C2=O` (stereo not shown) [TCMDC-132049]: 13.87%; for `CC(C)C[C@H](NC(=O)c1ccc(OCCN2CCOCC2)cc1)C(=O)N[C@H](/C=N/N1CC(=O)NC1=O)CCc1ccccc1` [TCMDC-136155]: 17.61%. `O=C(/C=C/c1ccc(Cl)c(Cl)c1)NCCCCCN1CCC(NC(=O)Nc2ccc(C(F)(F)F)cc2)CC1` [TCMDC-135723]: the “% Inhibition” value was -19.76%.

As to `COc1ccccc1C1CCN(C2CCC(NC(=O)/C=C/c3cc(F)cc(F)c3)CC2)CC1` (stereo not shown) [TCMDC-133492], the “% Inhibition” value is -91.94%. The figure for `O=C(C1CCCC1)N1CCOC(CCN2CCC(c3ccccc3)CC2)(c2ccc(Cl)c(Cl)c2)C1` (stereo not shown) [TCMDC-135327] is -12.01%. The same measure for `Cc1nnsc1C(=O)Nc1cccc(-c2ccc(-c3nc4cc(F)ccc4[nH]3)s2)c1` [TCMDC-137089]: 59.58%; for `Cc1n[nH]c2ccc(-c3ccc4nccc(N5CCC(N)CC5)c4c3)cc12` [TCMDC-134315]: 105.4%; for `CN(C)C(CNC(=O)c1cc(-c2ccncc2)c(-c2ccc(NC(=O)Nc3cccc(F)c3)cc2)o1)c1ccccc1` (stereo not shown) [TCMDC-135782]: 6.274%.

Regarding `c1cncc(Oc2ccc(Nc3ccnc4cc(-c5cccc(CNCCN6CCOCC6)c5)ccc34)cc2)c1` [TCMDC-138492], the “% Inhibition” value was found to be 84.98%. The figure for `N#CCCN1CCN(Cc2ccc(-c3cccc(-c4nc5ccc(F)cc5[nH]4)c3)cc2)CC1` [TCMDC-133845] is 7.403%; for `Cc1cc(N2CCOCC2)nc(Nc2ccc(NC(=O)Nc3ccc(F)cc3)cc2)n1` [TCMDC-124956] it is -1.746%; for `Cc1cc(N(C)C)nc(Nc2ccc(NC(=O)c3c(F)cccc3F)cc2)n1` [TCMDC-124977] it is 1.948%.
